# Records with an inconclusive call do not appear. Active and inactive are the calls of the source. Calls follow the shape of the dose curve; as a rule, active = well fitted curve in the direction sought with a large enough effect; inconclusive = small, poorly fitted or top-dose-only effect, or another doubt; inactive = no such curve, though single readings can be large or run the other way.
# Target: Lysosomal acid glucosylceramidase (Homo sapiens) (UniProt P04062)
# Experiment: Activators of Human alpha-Glucosidase as a Potential Chaperone Treatment of Pompe Disease: Glucocerebrosidase Counter Screen
# Settings: Purified GBA enzyme, 4MU-beta-glucoside fluorescence, 40 min; series mostly up to 57.1 µM; activity change, negative = inhibition: at the top concentration
# Source text: Alpha-glucosidase is responsible for hydrolysis of terminal, non-reducing 1,4-linked alpha-D-glucose residues with release of alpha-D-glucose. It is a lysosomal hydrolase that is required for the degradation of a small percentage (1-3%) of cellular glycogen in human. Deficiency of this enzyme results in glycogen-storage disease type II (GSDII), also referred to as Pompe disease, an autosomal recessive disorder. Structurally normal glycogen is accumulated in lysosomes and cytoplasm in affected patients, primarily in muscle tissues. Excessive glycogen storage within lysosomes may interrupt normal functioning of other organelles and leads to cellular injury. In turn, this leads to enlargement and dysfunction of the entire organ involved (eg, cardiomyopathy and muscle weakness). It has reported that the improper folding and trafficking of alpha-glucosidase resulting from the genetic mutations may account for a significant number of Pompe patients. […] We optimized this alpha-glucosidase assay in 1536-well plate format for identifying the novel small molecule inhibitors with the structures other than the sugar analogs in order to develop the new pharmacological chaperones. NIH Chemical Genomics Center [NCGC] NIH Molecular Libraries Probe Production Centers Network [MLPCN] MLPCN Grant: MH086442-01 Assay Submitter (PI): Wei Zheng
# This is a fluorogenic enzyme assay with 4-methylumbelliferyl-beta-D-glucopyranoside as the substrate and purified wildtype glucocerebrosidase as the enzyme preparation. Upon the hydrolysis of this fluorogenic substrate, the resulting product, […] which can be detected by a standard fluorescence plate reader. Data were normalized to the controls for basal activity (without enzyme) and 100% activity (with enzyme). The AC50 values were determined from concentration-response data modeled with the standard Hill equation. Assay buffer: 50 mM citric acid (titrated with potassium phosphate to pH 5.0), 100 mM potassium chloride, 10 mM sodium chloride, 1 mM magnesium chloride, 0.01% Tween-20. 1536-well assay protocol: (1) Add 2 ul/well of glucocerebrosidase enzyme solution (5 nM final) (2) Add 23 nL compounds in DMSO solution. The final titration was 0.5 nM to 58 uM. (3) Add 2 ul of substrate (1 mM final) (4) Incubate at 37C for 40 min. (5) Add 2 ul stop solution (1M NaOH and 1M Glycine mixture, pH 10) (6) Detect the assay plate in a ViewLux plate reader (PerkinElmer) with Ex=365 nm and Em=440nm. Keywords: Glucocerebrosidase, beta-glucosidase, Gaucher Disease, pharmacological chaperone, chaperone therapy, high throughput screening, glucocerebrosidase inhibitor, MLSMR, MLSCN, NIH Roadmap, qHTS and NCGC
# Lysosomal acid glucosylceramidase (Homo sapiens), sequence (P04062 whole entry, looked up): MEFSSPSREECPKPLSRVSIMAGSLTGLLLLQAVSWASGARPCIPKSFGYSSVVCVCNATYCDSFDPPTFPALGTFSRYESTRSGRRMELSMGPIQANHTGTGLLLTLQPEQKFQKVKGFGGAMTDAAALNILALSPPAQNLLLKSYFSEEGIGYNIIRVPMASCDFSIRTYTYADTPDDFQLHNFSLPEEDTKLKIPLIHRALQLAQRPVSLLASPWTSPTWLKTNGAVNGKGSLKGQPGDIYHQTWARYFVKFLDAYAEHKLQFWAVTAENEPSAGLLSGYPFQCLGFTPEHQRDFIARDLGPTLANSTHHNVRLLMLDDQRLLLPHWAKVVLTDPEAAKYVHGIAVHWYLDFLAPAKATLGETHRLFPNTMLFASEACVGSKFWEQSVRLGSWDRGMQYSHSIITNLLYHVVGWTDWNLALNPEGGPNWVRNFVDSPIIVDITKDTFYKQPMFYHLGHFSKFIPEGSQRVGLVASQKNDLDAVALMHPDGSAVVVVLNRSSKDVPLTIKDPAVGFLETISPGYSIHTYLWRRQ
row,SMILES,"activity change, negative = inhibition"
1,COc1ccc(CCn2c3c(c(=O)[nH]c2=S)CN(c2ccccc2)CN3)cc1OC,0% (inactive)
2,CCCN1CNc2c(c(=O)[nH]c(=S)n2CCc2cccc(Cl)c2Cl)C1,-9.82% (inactive)
3,CCCN1CNc2c(c(=O)[nH]c(=S)n2CCc2ccsc2)C1,0% (inactive)
4,COc1ccc(CCn2c(=S)[nH]c(=O)c3[nH]cnc32)cc1OC,-5.98% (inactive)
5,CCCN1CNc2c(c(=O)[nH]c(=S)n2CCC(C)(C)C)C1,0% (inactive)
6,CCCN1CNc2c(c(=O)[nH]c(=S)n2CCc2c(C)cccc2C)C1,0% (inactive)
7,c1csc(-c2nc(NCC3CCCO3)c3ccccc3n2)c1 (stereo unspecified),0% [at 48.8 µM] (inactive)
8,COc1ccc(C#Cc2c[nH]c(=O)c3cncnc23)cc1OC,-3.96% (inactive)
9,CCCN1CNc2c(c(=O)[nH]c(=S)n2CCc2cc(Cl)cc(Cl)c2)C1,-2.31% [at 48.8 µM] (inactive)
10,CCCN1CNc2c(c(=O)[nH]c(=S)n2CCc2cccc(C)c2C)C1,0.391% (inactive)
11,CCCN1CNc2c(c(=O)[nH]c(=S)n2CCc2ccc3c(c2)OCCO3)C1,0% (inactive)
12,O=S(=O)(c1ccc(Cl)cc1)N1CCN(c2nc(Nc3cc(Cl)ccc3O)nc3ccccc23)CC1,0% [at 48.8 µM] (inactive)
13,CCCN1CNc2c(c(=O)[nH]c(=S)n2CCc2cc(Cl)ccc2Cl)C1,-1.89% [at 48.8 µM] (inactive)
14,CCCN1CNc2c(c(=O)[nH]c(=S)n2CCc2ccc(C)cc2C)C1,-4.57% (inactive)
15,COc1ccc(CCn2c(=S)[nH]c(=O)c3nccnc32)cc1OC,0% (inactive)
16,COc1ccc(CCc2c[nH]c(=O)c3cncnc23)cc1OC,2.44% (inactive)
17,COc1ccc(CCn2c3c(c(=O)[nH]c2=S)CN(C(C)C)CN3)cc1OC,0% (inactive)
18,CCCN1CNc2c(c(=O)[nH]c(=S)n2Cc2ccc(OC)c(OC)c2)C1,0% (inactive)
19,OCCNc1nc(-c2cccs2)nc2ccccc12,0% (inactive)
20,CCCN1CNc2c(c(=O)[nH]c(=O)n2CCc2ccc(OC)c(OC)c2)C1,0% (inactive)
21,O=S(=O)(c1ccc(Cl)cc1)N1CCN(c2nc(-c3cccs3)nc3ccccc23)CC1,0% (inactive)
22,COc1ccc(CCn2c3c(c(=O)[nH]c2=S)CN(C)CN3)cc1OC,0% (inactive)
23,COc1ccc(C#Cc2cnc(Cl)c3cncnc23)cc1OC,1.38% [at 48.8 µM] (inactive)
24,CCCN1CNc2c(c(=O)[nH]c(=S)n2CCc2cc(C)ccc2C)C1,0% (inactive)
25,COc1ccc(CCn2c(=S)[nH]c(=O)c3c(C)cc(C)nc32)cc1OC,-5.66% (inactive)
26,CCCN1CNc2c(c(=O)[nH]c(=S)n2CCc2ccc(C)c(C)c2)C1,0% (inactive)

# From PubChem BioAssay AID540341 (National Center for Advancing Translational Sciences (NCATS), 2011)
